Screen size: about 190,000 compounds; about 930 (0.49%) were called active. This is one part of the list. Results with a measured potency or affinity are listed apart. A number with no mark means an inactive call.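 The calls were made as follows: active = z-score of insulin promoter reporter brightness in nuclei below -3 at 5 µM, with at least 500 cells counted; inconclusive = wells with under 500 cells, flagged as toxic or sparse; inactive = the rest.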
experiment: decrease of insulin promoter-GFP reporter – imaging, high-content screening, mouse beta cells (AID 1628); details: MIN6 insulin promoter GFP reporter, at 5 µM, stronger effect = lower value

Row | Compound | z-score
1 | CC(C)NC(=O)/C(C#N)=C/c1ccc(N(C)C)o1 | 9.4
2 | CN1/C(=C\C=C2/SC(=S)NC2=O)C(C)(C)c2ccccc21 | 13.4
3 | COc1ccc(-c2cc(=O)c3cc(OC)ccc3o2)cc1 | -0.37
4 | CCn1cc(C(=O)O)c(=O)c2cnc(N3CCN(C(=O)Nc4cccc5ccccc45)CC3)nc21 | -5.9 (active)
5 | Cc1cccc(Oc2nccc(C(F)(F)F)c2C(=O)Nc2ccc(F)cc2F)c1 | 3.57
6 | CCOC(=O)c1cc2c(ccn2C)n1CC(=O)N1CCC(Cc2ccccc2)CC1 | -3.62 (active)
7 | Cc1ccccc1OCc1n(CC(=O)OC2CC(C)CCC2C(C)C)c2ccccc2[n+]1C (stereo not drawn) | -5.14 (active)
8 | C/C(=N\Nc1ccc([N+](=O)[O-])cc1)c1cc2ccccc2o1 | 5.52
9 | CCCCn1nnnc1SCC(=O)Nc1cccc(C)n1 | -4.7 (active)
10 | CCOC(=O)c1c(NC(=O)CSc2nnnn2C)sc(C)c1-c1ccc(C)cc1 | -3.09 (active)
11 | COc1ccc(Cc2nc(-c3ccc(NC(=O)c4cccnc4)cc3)no2)cc1 | -4.08 (active)
12 | O=C(COc1ccccc1)N1CCN=C1c1ccccc1 | 3.07
13 | COC(=O)c1cc(CSc2nc3ccc(C)cc3[nH]2)oc1C | -3.9 (active)
14 | COc1cc(=O)n(C)c2c(OCC3OC(C)(C)OC3(C)C)cccc12 (stereo not drawn) | -0.95
15 | COCCNC(=S)N/N=C(\C)c1ccc2cc(OC)ccc2c1 | 3.43
16 | NC1=NC[C@@H](Cc2ccc(O)cc2)N1CCCCC1CCCCC1 | -1.05
17 | CN1CC=C2C(C#N)=C(N)C(C#N)(C#N)C(c3ccsc3)C2C1 (stereo not drawn) | 4.07
18 | O=C1CN(C(=O)COc2ncnc3ccccc23)c2ccccc2N1 | 4.05
19 | N#C/C(=C/c1ccc(N2CCOCC2)o1)c1ccc(Cl)cc1 | 7.33
20 | S=C(N/N=C/c1cccs1)NC1CC2CCC1C2 (stereo not drawn) | -3.1 (active)
21 | COc1cccc2sc(NNC(=O)C3=COCCO3)nc12 | 5.68

Row | Compound | z-score
22 | CCCNc1nc2c(c(=O)n(C)c(=O)n2C)n1CCc1ccccc1 | -5.56 (active)
23 | CCOC(=O)Cn1c2ccc(F)cc2c2nc(C)sc21 | 3.68
24 | C=CCc1ccccc1OCC(O)CN1CCN(CCN2C(=O)c3cccc4cccc(c34)C2=O)CC1 (stereo not drawn) | -5.75 (active)
25 | Nc1c(C(=O)O)sc2nc(-c3ccccc3)cc(-c3ccccc3)c12 | 4.64
26 | CCN1/C(=C/C=C/c2oc3ccc4ccccc4c3[n+]2CC)Oc2ccc3ccccc3c21 | 17
27 | CCOC(=O)CC1C(=O)NCCN1c1nc2ccc(C)cn2c(=O)c1/C=C1\SC(=S)N(C(C)CC)C1=O (stereo not drawn) | 15.3
28 | Cc1ccc(/C(C#N)=C\c2ccc(N3CCOCC3)o2)cc1 | 6.7
29 | CCOc1ccc2nc(C)cc(Nc3cccc([N+](=O)[O-])c3)c2c1 | -3.35 (active)
30 | COc1ccc(C(=O)N(CN2CCCC2=O)c2ccc(C)cc2)cc1 | 3.42
31 | O=C(NCc1ccccn1)C(=O)NCC(c1ccco1)N1CCN(c2ccc(F)cc2)CC1 (stereo not drawn) | 1.32
32 | COC(=O)c1cc(NC(=O)c2ccccc2)c(=O)oc1/C=C/Nc1ccc(Oc2ccccc2)cc1 | 10.8
33 | CCOc1ccc(-n2c(SCC(=O)NC(C)CC)nc3n[nH]c(C)c3c2=N)cc1 (stereo not drawn) | 3
34 | Cc1nnc(NC(=O)c2sc3nc(-c4cccs4)cc(C(F)(F)F)c3c2N)s1 | 15.1
35 | O=C(NNC(=O)c1cccnc1)NC12CC3CC(CC(C3)C1)C2 | -3.86 (active)
36 | CN(C)c1ccc(/C=C/c2ccc3ccccc3n2)cc1 | 7.29
37 | O=C(Cc1nc(-c2ccc([N+](=O)[O-])cc2)cs1)Nc1ccccc1 | 8.58
38 | COc1cc2c3nnc(-c4ccc(F)cc4)c-3cn(Cc3ccccc3F)c2cc1OC | 6.27
39 | Cn1c(=O)n(C)c2cc(NC(=O)COc3ccc(Cl)cc3)ccc21 | 3.02
40 | Cc1cc(C)c(S(=O)(=O)c2ccccc2C)c(SCC(C)C)n1 | -3.18 (active)
41 | CCCCN1C(=O)C2(NNc3ccccc3O2)c2ccccc21 (stereo not drawn) | 4.38
42 | O=C(Nc1ccccc1)N1CCSc2ccccc21 | -3.05 (active)

Row | Compound | z-score
43 | CCN1CCC2(CC1)N=C(c1ccc(F)cc1)C(=S)N2 | 4.47
44 | c1ccc(-c2cnn3c(-c4ccccc4)c(-c4ccccc4)nc3n2)cc1 | 17
45 | O=C(NC1(C(F)(F)F)NC(=O)N(c2ccc(F)c(Cl)c2)C1=O)c1ccncc1 (stereo not drawn) | 4.5
46 | O=C(CN(C1CCCCC1)S(=O)(=O)c1ccccc1)NCc1ccco1 | 0.65
47 | COc1ccc(NC(=O)c2sc3nc(-c4cccnc4)ccc3c2N)cc1 | 6.04
48 | CC(C)(C)c1ccc(Cn2c(=N)n(CC(O)c3ccco3)c3ccccc32)cc1 (stereo not drawn) | -5.45 (active)
49 | CCCCn1c(=N)n(CCOc2ccc(C)cc2)c2ccccc21 | -3.46 (active)
50 | O=C(Nc1nnc(-c2ccccc2)o1)Nc1ccccc1Cl | 3.77
51 | CCOc1cc(/C=C/C(=O)Nc2ccc(C(=O)NCCN(CC)CC)cc2)ccc1OCC(C)C | -4.98 (active)
52 | CN(C)c1nc(N)nc(/C(C#N)=C/C2CC3C=CC2C3)n1 (stereo not drawn) | 3.05
53 | CN1CC=C2C(C#N)=C(N)C(C#N)(C#N)[C@H](c3ccoc3)[C@H]2C1 | 12.4
54 | COCCCNc1c2c3c(cccc3[nH]c1=O)C(=O)c1ccccc1-2 | 13.6
55 | Cc1ccc2nc(C)c(C(=O)O)cc2c1 | 3.57
56 | CCCc1cc(-n2ccnc2)n2c(nc3ccccc32)c1C#N | 5.52
57 | O=c1c(Cl)c2oc3ccccc3nc-2c2ccccc12 | 6.06
58 | COc1ccc(-c2[nH]ncc2CN(C)Cc2ccccn2)c(OC)c1 | -4.89 (active)
59 | N/C(=N\OC(=O)N1c2ccccc2Sc2ccccc21)c1ccccc1 | -3.28 (active)
60 | Cn1c(=O)c(N)c2c3c(c(Br)ccc31)C(=O)c1ccccc1-2 | 16.9
61 | O=[N+]([O-])c1cc(S(=O)(=O)/N=C(/c2ccccc2)N2CCOCC2)ccc1Cl | 1.77
62 | O=C(CSc1nnc(-c2cccs2)o1)N1CCOCC1 | -4.31 (active)
63 | CC1(C)CC(N2CCCC2)=CC(=[N+]2CCCCCC2)C1 | -4.54 (active)

Source: PubChem BioAssay AID1628 (Sanford-Burnham Center for Chemical Genomics, 2009)
